Reference: PubChem BioAssay AID651813 (National Center for Advancing Translational Sciences (NCATS), 2012)
Out of some 2,100 compounds screened, about 1,100 (52%) were called active. About 27% were inconclusive and are not listed. Calls come from the whole dose curve; as a rule, active = well fitted inhibition curve with a large enough effect; inconclusive = small, poorly fitted or top-dose-only effect; inactive = no such curve, though single readings can be large or run the other way. The set was probably picked from earlier hits. The list shows a part of the results.

These compounds were tested against DNA dC->dU-editing enzyme APOBEC-3G (Homo sapiens) (UniProt Q9HC16) (assay: qHTS for inhibitors of Vif-A3G interactions: Cherry picks counterscreen). Details: HeLa A3G-eYFP + Vif (tagged APOBEC3G with the HIV-1 protein that degrades it), eYFP fluorescence, 24 h.
Outline: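 Readout is eYFP fluorescence (488 nm excitation, 500-530 nm emission) measured on Acumen Explorer after 24 h compound exposure, several concentrations, at 37 deg C. Cells: HeLa stably co-expressing Vif and C-terminally eYFP-tagged A3G; MG132 positive control.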
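Note: hits raise yellow fluorescence by blocking Vif-driven A3G-eYFP degradation; nearly all actives have a fitted effect of over 70% in size.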
Potency is the fitted concentration of half-maximal effect.
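Throughout, for max response: max response given as percent of control signal.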

DNA dC->dU-editing enzyme APOBEC-3G (Homo sapiens), sequence (Q9HC16 whole entry, looked up): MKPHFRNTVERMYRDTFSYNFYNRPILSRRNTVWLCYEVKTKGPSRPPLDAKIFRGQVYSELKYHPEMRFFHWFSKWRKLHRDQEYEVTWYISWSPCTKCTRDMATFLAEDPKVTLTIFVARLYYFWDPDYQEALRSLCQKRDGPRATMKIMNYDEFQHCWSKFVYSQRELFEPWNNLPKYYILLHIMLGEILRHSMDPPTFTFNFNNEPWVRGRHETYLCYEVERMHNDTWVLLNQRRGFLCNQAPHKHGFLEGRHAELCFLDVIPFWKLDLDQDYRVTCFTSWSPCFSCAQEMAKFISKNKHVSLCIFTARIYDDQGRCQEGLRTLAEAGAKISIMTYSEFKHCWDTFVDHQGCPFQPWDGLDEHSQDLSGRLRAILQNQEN

SMILES	max response	Potency
O=C(N/N=C/c1ccc(Cl)cc1)c1cc2c(s1)-c1ccccc1CC2		7.04 µM (active)
COC1=C/C(=C/c2c(N)n3nc(-c4ccc(C)cc4)sc3nc2=O)C=CC1=O		20.6 µM (active)
N#CC1=C2SCC(O)(c3ccccc3)N2C(=O)CC1c1ccccc1 (configuration not stated)		5.59 µM (active)
COC(=O)c1sccc1S(=O)(=O)N(CC(=O)Nc1cc(F)ccc1F)c1ccc(C)c(C)c1	-2.7% (inactive)	
CCC(=O)Nc1nonc1-c1nc2ccccc2n1Cc1ccccc1		14 µM (active)
C(=C\c1c[nH]c2ccccc12)/c1ccc2ccccc2n1		16.4 µM (active)
CCSc1ncc(Cl)c(C(=O)N2CCN(c3ccccc3OC)CC2)n1		4.61 µM (active)
Cc1c(C(=O)Nc2ccc(C(C)C)cc2)sc2nc3n(c(=O)c12)CCC3	6.74% (inactive)	
CCCOc1ccc(N)cc1N	-27.6% (inactive)	
CN(C)c1ccc(/C=N/N(CCO)C2=NS(=O)(=O)c3ccccc32)cc1	-24.9% (inactive)	
CCc1ccc2nc(SCC(=O)N3CC(=O)Nc4ccccc43)c(C#N)cc2c1		12.5 µM (active)
Cc1ccc2ccc3cc(C(=O)Nc4ccc(C)c(F)c4)nc3c2[nH]1	-25.1% (inactive)	
CCSC1=NSC2=NC(=O)/C(=C\c3coc4ccccc4c3=O)C(=N)N12		16.4 µM (active)
COc1cccc(C(=O)Nc2sc3c(c2C#N)CCN(C(C)=O)C3)c1		3.96 µM (active)
COc1ccc(-n2nnnc2-c2cccc(OC)c2)cc1		1.98 µM (active)
COc1ccc2c(c1)c1nc3ccccc3nc1n2Cc1ccc(OC(C)C)c(OC)c1		23.1 µM (active)
N#Cc1c(-c2ccccc2F)cc(C2CC2)nc1SCC(=O)c1cccs1		14 µM (active)
Cc1ccc(N/C(N)=N/c2nc(CSc3nnc(C)s3)cc(=O)[nH]2)c(C)c1		2.8 µM (active)
O=C(CCCCl)Oc1ccc2cc(-c3ccc4ccccc4n3)c(=O)oc2c1	32.5% (inactive)	
COc1ccc(-c2cc(-c3nnc(COC(=O)c4ccncc4)o3)c3ccccc3n2)cc1OC	-0.16% (inactive)	
CN1C2CCC1/C(=C/c1cccn1C)C(=O)/C2=C\c1cccn1C		8.2 µM (active)
O=C1NC(=Nc2ccccc2Cl)S/C1=C\c1cc([N+](=O)[O-])ccc1O	-33% (inactive)	
Nc1c(C(=O)c2ccccc2)sc2nsc(SCCN3CCCC3)c12		14 µM (active)

SMILES	max response	Potency
Fc1ccccc1Nc1nc2ccccc2n2nnnc12		20.6 µM (active)
c1ccc2c(-c3nc4ccccc4[nH]3)cccc2c1		11.2 µM (active)
CCc1ccc2nc(N(CCCN(C)C)C(=O)c3ccc(S(=O)(=O)N(C)C4CCCCC4)cc3)sc2c1	5.65% (inactive)	
COc1ccc(-c2[nH]ncc2N=Nc2ccccc2)cc1		8.86 µM (active)
O=c1oc2cc(O)ccc2cc1-c1nc(-c2ccc(Cl)c(Cl)c2)cs1		1.16 µM (active)
Cc1ccc(-c2nc(-c3cc4cccc(OCc5cccc(F)c5)c4oc3=O)no2)cc1		23.1 µM (active)
COc1ccccc1/C=N/NC(=O)c1cc2c(OC)c(OC)ccc2[nH]1		5.59 µM (active)
Cc1[nH]c2ccccc2c1/C=C/c1cc[n+](C)cc1		0.994 µM (active)
COc1cc(CNCCSc2nnnn2C)ccc1OCc1c(F)cccc1Cl	28.9% (inactive)	
Cc1cc(C)cc(C(=O)N2CC(=O)Nc3ccccc32)c1		0.704 µM (active)
Cc1ccc(C(=O)Nc2sc(Cc3ccc4c(c3)OCO4)c(C)c2C(N)=O)cc1		18.4 µM (active)
CN(C)S(=O)(=O)c1ccc(N2CCCC2)c(C(=O)N2CCN(S(=O)(=O)c3ccc(F)c(F)c3)CC2)c1	9.68% (inactive)	
COc1ccc(S(=O)(=O)N2c3ccccc3OCC2CC(=O)O)cc1 (configuration not stated)		12.5 µM (active)
COc1cc(/C=N/Nc2ccc(Cl)nn2)cc(OC)c1O	-0.979% (inactive)	
COc1ccc(/C=N/NC(=O)c2cccnc2)cc1COc1ccc(NC(C)=O)cc1		12.5 µM (active)
Cc1ccc(-c2cc(C(=O)N/N=C/c3c[nH]c4ccccc34)[nH]n2)cc1		4.98 µM (active)
O=C1OC(/C(=C\Nc2cc(Cl)ccc2O)[N+](=O)[O-])c2ccccc21 (configuration not stated)	4.09% (inactive)	
Cc1cccc2cc3c(N)c(C(=O)N4CCc5ccccc54)sc3nc12		7.31 µM (active)
O=[N+]([O-])c1ccc(-c2ccc(/C=N/Nc3nc(NCc4ccccc4)nc(N4CCOCC4)n3)o2)cc1		10.3 µM (active)
Cc1ccccc1/C=C\c1nc2ccccc2c(=O)[nH]1		11.2 µM (active)
Fc1ccc2nc3[nH]c4ccccc4c3nc2c1		0.396 µM (active)
O=[N+]([O-])c1ccccc1S(=O)(=O)Nc1ccc(-c2ccc(N3CCOCC3)nn2)cc1	0.357% (inactive)	
Cc1ccc(/C=N/NC(=O)c2ccc3ccccc3c2)s1		1.58 µM (active)

SMILES	max response	Potency
CCOc1cc(Br)cc(/C=C2\SC(=Nc3ccccc3)NC2=O)c1O	-7.55% (inactive)	
Cc1ccc(N=C2NC(=O)CC(C(=O)Nc3ccc4c(c3)OCO4)S2)cc1 (configuration not stated)	-13.3% (inactive)	
CCN(CC)C(=O)c1ccc(/C=C/c2c[nH]c3ccccc23)[n+](C)c1		20.6 µM (active)
O=C(NC1CCCCC1)c1cccc2c1C(=O)c1ccc(N3CCC(Cc4ccccc4)CC3)cc1S2(=O)=O		15.8 µM (active)
C=CCSc1nc2sc3c(c2c(=O)n1CC)CCC3	-26.5% (inactive)	
CC(=O)N/N=C/c1cc(C(C)C)cc(/C=N/NC(C)=O)c1O		18.4 µM (active)
O=C(Nc1nc(NC(=O)c2ccco2)n(-c2ccccc2)n1)c1ccccc1	-0.0667% (inactive)	
COc1ccc(-c2cc(NC=O)c3ncc(-c4ccc(OC)c(OC)c4)n3c2)cc1OC		5.59 µM (active)
CCOc1ccc(NC(=O)Cn2c(=O)n(Cc3ccc(C(=O)NCc4ccc(C)cc4)cc3)c(=O)c3ccccc32)cc1		13 µM (active)
O=C(CCc1ccccc1)Nc1ccc(Cl)cn1		7.9 µM (active)
COC(=O)c1cccc(NS(=O)(=O)c2ccc(OC)cc2)c1C		7.04 µM (active)
COc1cccc(/C=N/n2c(C3CCCCC3)n[nH]c2=S)c1O	12.3% (inactive)	
COc1cc(C(=O)N/N=C/c2ccccn2)cc(OC)c1OC		12.5 µM (active)
CC(=O)Nc1ccc(-c2ccnc3c2CC(C(=O)NCc2cccc(Cl)c2)O3)cc1 (configuration not stated)		3.14 µM (active)
COc1ccc(NC(=O)C2(C)Cc3c(-c4cccc(NC(C)=O)c4)ccnc3O2)cc1 (configuration not stated)		1.77 µM (active)
COc1cc(C=C2C(=O)c3ccccc3C2=O)cc(OC)c1OC	-6.19% (inactive)	
CN(C)c1ccc(/C=C/c2ccnc3ccc(I)cc23)cc1		5.17 µM (active)
CCN(CC)c1ccc2c(c1)OC(N)=C(C#N)C2c1cccnc1 (configuration not stated)		15.8 µM (active)
O=C1CSC(=S)N1Cc1cccnc1		4.11 µM (active)
C=C(C(=O)c1ccccc1)C(C(=C)C(=O)c1ccccc1)c1ccc(OC)cc1		9.94 µM (active)
CC(=O)c1cccc(-c2ccnc3c2CC(C(=O)Nc2ccc(Cl)cc2)O3)c1 (configuration not stated)		12.5 µM (active)
COc1ccc2c(C)cc(SCC(=O)N(C)C3CCS(=O)(=O)C3)nc2c1 (configuration not stated)		20.6 µM (active)
CCOC(=O)c1ccc(NC(=S)Nc2cccc(C)n2)cc1	-9.19% (inactive)	

SMILES	max response	Potency
Cc1ccc2c(c1)sc(-c1ccc(N(C)C)cc1)[n+]2C		2.91 µM (active)
COc1cc(N(C)C)c(OC)cc1/C=C/c1ccnc2ccccc12		23.1 µM (active)
N#CC1=C(N)Oc2cc(N)ccc2C1C1CC=CCC1 (configuration not stated)		5.59 µM (active)
O=C(COc1ccc(C(=O)c2ccccc2)cc1)NCc1ccc(F)cc1		2.5 µM (active)
Nc1c(C(=O)Nc2nc3ccccc3s2)sc2nc(-c3cccs3)ccc12		6.51 µM (active)
COc1ccccc1N1CCN(C(=O)c2cc(=O)c3cc(C)cc(C)c3o2)CC1		0.158 µM (active)
COc1cc(OC)c(C2Nc3cccc4cccc(c34)N2)c(OC)c1	3.06% (inactive)	
COc1ccc(/C=N/NC(=O)c2cc(OC)c(OC)c(OC)c2)cc1CN1CCc2cc(OC)c(OC)cc2C1C (configuration not stated)		12.5 µM (active)
Cc1ccc(N2C(=O)c3cccc4c(N5CCN(C)CC5)ccc(c34)C2=O)c2cccnc12		15.8 µM (active)
CN(C)c1ccc(/C=C/c2ccnc3c(N)cccc23)cc1		14.6 µM (active)
COc1ccc(OC)c(/C=C/c2nc3ccccc3[nH]c2=O)c1		7.31 µM (active)
Cc1cc2nc3c(=O)n(CCc4ccccc4)c(=O)[nH]c3nc2cc1N		3.66 µM (active)
Cc1ccccc1NCC(=O)N=Nc1c(O)[nH]c2ccc([N+](=O)[O-])cc12	-0.0304% (inactive)	
Cc1nnc(NC(=O)CSc2nc(C(C)C)nc3ccccc23)s1		6.27 µM (active)
CCOc1ccc(S(=O)(=O)Nc2cc3c(C(=O)OC)c(COC)oc3c3ccccc23)cc1		0.461 µM (active)
Cc1ccc(C(=O)NC2c3ccccc3-c3ccccc32)cc1		1.98 µM (active)
COc1ccc(-n2nnnc2-c2ccccc2)cc1		3.14 µM (active)
Cc1ccc(C(=O)c2cc([N+](=O)[O-])ccc2N2CCOCC2)cc1C		0.994 µM (active)
CS(=O)(=O)Nc1ccc(C2=NN(S(C)(=O)=O)C(c3ccc4c(c3)OCO4)C2)cc1 (configuration not stated)		14 µM (active)
CCn1c2ccccc2c2cc(NC(=O)CNCc3ccccc3OC)ccc21		6.27 µM (active)
Cc1ccc(-c2nc(SCCOc3ccccc3C)n3[nH]c(=O)cc3n2)cc1	23% (inactive)	
COc1ccc(C(=O)c2sc3nc(C)cc(-c4cccs4)c3c2N)cc1		20.6 µM (active)
O=C(Nc1ccccc1-c1nc2ccccc2[nH]1)c1ccc(N2C(=O)CCC2=O)cc1		18.4 µM (active)
